Source: PubChem
PLK1 PBD inh = PLK1 (human) polo-box domain binding inhibition; P53350; Potency, µM, inactives show max response, negative = inhibition, most hits filed as inhibitors; AID 720504; Plk1 PBD binding of FITC phosphopeptide, fluorescence polarization; 2.8% of 360,000 active; further: series mostly up to about 57 µM; nearly all actives have a fitted effect of over 65% in size
Gal4-VP16 FLuc = Gal4-VP16 reporter inhibition counter-screen | Drosophila S2 Gal4-VP16 UAS-luciferase, luminescence, 20 h | 3.5% of 310,000 active | Potency, µM (highest dose often 53.6 µM), inactives show top-dose activity, negative = inhibition, actives largely listed as inhibitors | AID 2546;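 further: Gal4-VP16 expression switched on by copper sulfate through the metallothionein promoter; nearly all actives have a fitted effect of over 50% in size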
RORg inh = inhibitors of mouse ROR gamma transcriptional activity. P51450. Drosophila S2 Gal4-RORgamma UAS-luciferase reporter, 20 h. Potency, µM (highest dose often 53.6 µM), for the others: at the highest dose activity change, negative = inhibition, actives largely listed as inhibitors. 5.4% of 310,000 active; further: nearly all actives have a fitted effect of over 60% in size
Target sequence (P51450 whole entry, looked up, the tested form may be a part): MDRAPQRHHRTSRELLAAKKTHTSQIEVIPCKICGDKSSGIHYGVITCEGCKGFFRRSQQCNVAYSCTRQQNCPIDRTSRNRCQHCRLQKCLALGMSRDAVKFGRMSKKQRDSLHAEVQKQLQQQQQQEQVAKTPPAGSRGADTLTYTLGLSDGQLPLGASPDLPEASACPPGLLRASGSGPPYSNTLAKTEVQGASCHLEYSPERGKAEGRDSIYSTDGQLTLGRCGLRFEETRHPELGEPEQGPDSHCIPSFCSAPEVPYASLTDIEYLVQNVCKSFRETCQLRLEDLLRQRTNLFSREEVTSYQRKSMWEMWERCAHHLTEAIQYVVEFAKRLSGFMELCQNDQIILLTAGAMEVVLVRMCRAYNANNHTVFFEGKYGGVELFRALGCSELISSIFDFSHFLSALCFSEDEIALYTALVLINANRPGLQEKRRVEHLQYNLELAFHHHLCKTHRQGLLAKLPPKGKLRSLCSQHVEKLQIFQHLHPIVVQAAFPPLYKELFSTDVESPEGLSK
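Using a luciferase readout, inhibitors were identified by reduced reporter activity in Drosophila cells coexpressing a copper-inducible Gal4–ROR gamma fusion and UAS-driven Photinus luciferase, incubated 20 hr after 700 uM copper sulfate.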
Sfp inh = inhibitors of Bacillus subtilis Sfp phosphopantetheinyl transferase | AID 1490 | 3.5% of 310,000 active | Q9F4F7 | Biochemical Sfp PPTase activity, qHTS | Potency, µM, for the others: largest response in the series, negative = inhibition, most hits filed as inhibitors;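 further: the enzyme is Sfp with the accession as filed and its product quenches rhodamine fluorescence; 0% = enzyme reaction without inhibitor and -100% = no enzyme wells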
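With Hepes-Na pH 7.6 buffer containing 10 mM MgCl2, Sfp (15 nM) modified BHQ-2-YbbR (12.5 uM) using rhodamine-CoA (5 uM). Two reads 30 minutes apart at 525/598 nm yielded each well's rate.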
ALDH1A1 block = blocks purified human ALDH1A1 activity; Purified ALDH1A1, NADH fluorescence, propionaldehyde substrate; 7.3% of 220,000 active; Potency, µM (top dose mostly 75.3 µM), for the others: at the highest dose activity, negative = inhibition, hits mostly inhibitors; active means well fitted inhibition curve with a large enough effect, not every such curve was filed as active; inconclusive means small, poorly fitted or top-dose-only effect, or another doubt; inactive means no such curve, though single readings can be large or run the other way;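 further: plate controls were no enzyme wells and a reference inhibitor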
The depositor's hits bear a star; ? = inconclusive; . = no result shown; [ ] = another dose, or the depositor's remark. In the library only some 12% were active in any assay of this set; here they are far more common. Unless noted, the call rests on the fitted dose curve; in most records, active means well fitted curve in the direction sought with a large enough effect; inconclusive means small, poorly fitted or top-dose-only effect, or another doubt; inactive means no such curve, though single readings can be large; an effect the other way counts as inactive or inconclusive. Unless noted, on the % scale 0 is the no-effect control and ±100 the full control effect; potency means the concentration at half of the fitted maximal effect.

SMILES	PLK1 PBD inh	Gal4-VP16 FLuc	RORg inh	Sfp inh	ALDH1A1 block
O=C(c1ccco1)N1N=C(c2ccc(Br)cc2)CC1c1ccco1 (configuration not stated)	-1%	.	.	.	.
COc1ccc(NC(=O)Nc2nnc(Cc3ccc(OC)c(OC)c3)s2)cc1	-2%	-2%	-7%	-3%	.
CCCCC(=O)OCC(=O)[C@]1(O)Cc2c(O)c3c(c(O)c2[C@H](OC2CC(NC(=O)C(F)(F)F)C(O)C(C)O2)C1)C(=O)c1c(OC)cccc1C3=O (some centres not stated)	.	-13%	-30%[10 µM]	9%	.
Cc1cc(O)c(C=O)c2c1C(=O)Oc1c(CO)c(O)c3c(c1O2)C(O)OC3=O (configuration not stated)	7.5µM*	-1%	-13%	14µM*	?
O=C(CSCc1ccccc1)N/N=C/c1cc2c(cc1Br)OCO2	1%	11µM*	?	26%	?
CCOc1cc2[nH]c(=S)n(CC3CCCN3CC)c(=O)c2cc1OCC (configuration not stated)	-2%	3%	10µM*	8%	?
CC(C)c1ccc(NC(=O)C2(C)Cc3c(-c4ccc(N(C)C)cc4)ccnc3O2)cc1 (configuration not stated)	-2%	.	.	.	.
NNC(=O)CSCc1nc(-c2ccc(Cl)cc2)cs1	-7%	-5%	41%	12%	0.71µM*
NS(=O)(=O)c1ccc(NC(=S)NC(=O)c2ccc(-c3ccccc3)cc2)cc1	-4%	6%	29%	-3%	2µM*
Clc1ccc(CCNc2nc3ccccc3s2)cc1	-7%	2%	11µM*	19%	-8%
N#Cc1cccc(-c2nccc(NCc3cccnc3)n2)c1	.	-21%	?	2%	?
COc1ccccc1NC(=O)c1cc2ccccc2o/c1=N\O	?	-26%	?	50µM*	?
CC(/C=N/N1C(=O)CSC1=S)=C\c1ccccc1	-18%	5%	11µM*	-11%	?
COC(=O)[C@H](COC(C)(C)C)NC(=O)O[C@@H]1C(=O)c2ccc(OC)cc2O[C@H]1c1ccc2c(c1)OCO2	.	-9%	-16%	-6%	-4%
CCOC(=O)c1cc2c(=O)n3ccccc3nc2n(CCCOC)c1=NC(=O)c1cccnc1	.	6%	21%	-6%	?
O=C(CSC1=NCCN1)c1ccccc1	.	.	.	.	-2%[13.5 µM]
O=C(NC(=S)Nc1ccc(-c2ccccc2)cc1)c1ccccc1	2%	.	.	.	.
Cc1nc(NS(=O)(=O)c2ccccc2)sc1NC(=O)Nc1ccccc1	-28%	7%	7%	45µM*	10%
Cc1ccc(N2C(=O)[C@@H]3[C@H](C2=O)[C@H]2C=CC=NN2[C@@H]3C(=O)Nc2ccccc2)cc1	-28%	-2%	?	-14%	25µM*
COc1cc(NS(=O)(=O)c2ccc(Nc3nc(-c4ccccc4)cs3)cc2)nc(OC)n1	27µM*	4%	?	-7%	-4%
Cc1cc(Cl)ccc1OCCNC(=S)NC(=O)c1cccnc1	-2%	-26%	?	12%	.
Cc1sc2nc(SCc3ccc(C(=O)O)cc3)n(Cc3ccco3)c(=O)c2c1C	27µM*	-19%	8%	-24%	.
COC(=O)[C@]12CCCCC=C1N(Cc1ccc3c(c1)OCO3)C(=O)[C@H](CC(=O)N1CCSCC1)C2	-8%	.	.	.	.
COc1ccc(-c2[nH]ncc2Oc2ccccc2OC)c(O)c1	-2%	?	11µM*	7%	-1%
Cc1cc2oc(=O)cc(-c3ccccc3)c2c(C)c1-c1ccc(F)c(Cl)c1	-11%	4%	-1%	?	5%
SMILES	PLK1 PBD inh	Gal4-VP16 FLuc	RORg inh	Sfp inh	ALDH1A1 block
O=C(COc1ccccc1O)N1CCN(C(=O)c2ccco2)CC1	4%	4%	3%	13%	2%
CCOC(=O)CNC(=O)c1cccnc1	24µM*	2%	-8%	8%	0%
S=C(Nc1ccccc1Oc1ccccc1)NC1CCCC1	1%	7.1µM*	3.2µM*	5%	-17%
CCc1nc2c(OCC(=O)C(C)(C)C)cccn2c1N(C=O)Cc1ccccc1	-7%	.	.	.	.
COc1cccc(CN(C(=O)COc2ccccc2[N+](=O)[O-])C2CCS(=O)(=O)C2)c1 (configuration not stated)	24µM*	-3%	4%	-10%	.
Cc1ccc(/C=N/NC(=O)c2cccnc2)o1	-5%	-10%	-27%	-1%	-23%
CCOC(=O)/C(C#N)=C/c1ccc(OC(=O)c2ccccn2)cc1	-11%	?	?	50µM*	8.9µM*
